HPGD block – HPGD (human) dehydrogenase inhibition; P15428; purified HPGD, NADH fluorescence kinetic, PGE2 substrate; hit rate 4.3% among 150,000; Potency, µM, inactives show at the top dose activity change, negative = inhibition, most hits filed as inhibitors; also: potency is read from the fitted curve at half-maximal effect
Target sequence (P15428 whole entry, looked up): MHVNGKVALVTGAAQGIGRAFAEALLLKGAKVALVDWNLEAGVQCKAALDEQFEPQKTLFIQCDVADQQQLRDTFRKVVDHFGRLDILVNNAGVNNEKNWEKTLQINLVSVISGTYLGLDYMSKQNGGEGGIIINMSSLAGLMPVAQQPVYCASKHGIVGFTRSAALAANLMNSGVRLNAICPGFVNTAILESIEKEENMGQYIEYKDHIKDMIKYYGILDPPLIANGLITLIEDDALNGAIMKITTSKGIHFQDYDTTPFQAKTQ
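NADH formation kinetics: reaction with 30 uM PGE2 and 1 mM NAD+ (final), 20 nM enzyme, Tris-HCl pH 8 with Tween 20, after 15 min compound preincubation at room temperature. Fluorescence change, last versus first of five reads.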
PNC inhibitor – perinucleolar compartment assembly inhibition | hit rate 3.1% among 140,000 | PC3M PTB-GFP, PNC prevalence imaging, 16 h; active compounds read low | activity change (PNC), negative = inhibition, % at 10 µM | AID 2417;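 active = readout at or below -70, meaning at least 70% loss of cells showing the perinucleolar compartment, a nuclear body marking cancer cells; inconclusive = readout between -30 and a set limit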;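 also: plate controls were DMSO wells for no effect and camptothecin positive control wells for full effect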
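PC3M cells stably expressing PTB-GFP, 750–1000 cells/well, treated 16 h at 37 °C with compound (23 nl of library stock), in duplicate. After paraformaldehyde fixation and Hoechst stain, imaged at 20x; PNC prevalence scored by image analysis.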
Lamin A splicing – modulators of lamin A splicing | HeLa LMNA splicing GFP/RFP minigene ratio, 48 h | Potency, µM (top dose mostly 46.1 µM), without a hit: at the top dose ratio change, negative = inhibition, usual class: inhibitors | hit rate 0.01% among 200,000 | AID 1487; active = well fitted inhibition curve with a large enough effect in the signal ratio, with a control signal flat, not every such curve was filed as active; inconclusive = small, poorly fitted or top-dose-only effect, or effect the other way, or a change in a side signal; the % refers to the signal ratio; also: potency is read from the fitted curve at half-maximal effect
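S3 HeLa cells stably expressing lamin A-EGFP splicing minigene plus DsRed2, 600 cells/well, 48 h compound exposure at 37C. Laser-scanning cytometry; analysed as GFP (500-530 nm)/RFP (575-640 nm) total intensity ratio; 0.5% DMSO vehicle.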
ALDH1A1 inh – blocks purified human ALDH1A1 activity; hit rate 7.3% among 220,000; Potency, µM (highest dose often 75.3 µM), inactives show at the top dose activity, negative = inhibition, hits mostly inhibitors; Purified ALDH1A1, NADH fluorescence, propionaldehyde substrate; AID 1030; P00352;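 also: potency is read from the fitted curve at half-maximal effect; plate controls were no enzyme wells and a reference inhibitor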
12-hLO inh – blocks human 12-lipoxygenase activity. purified 12-hLO, xylenol orange hydroperoxide absorbance. Potency, µM (titrated, usually from 57.1 µM), without a hit: at the highest dose activity change, negative = inhibition, hits mostly inhibitors. hit rate 0.12% among 150,000; active = well fitted inhibition curve with a large enough effect; inconclusive = small, poorly fitted or top-dose-only effect; also: potency is read from the fitted curve at half-maximal effect; nearly all actives have a fitted effect of over 55% in size
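Lipoxygenase turnover measured by absorbance at 573 and 405 nm after Fe-XO development. Human 12hLO 150 nM, arachidonate 40 uM, pH 7.0 Hepes buffer with detergent; 15 min compound preincubation, 30 min reaction.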
The depositor's hits bear a star; ? = inconclusive; · = no result given; [ ] = remark or other dose. Compounds with a hit are over-represented: about 10% of the library has one in this group of screens. Unless noted, calls follow the shape of the dose curve; as a rule, active = well fitted inhibition curve with a large enough effect (not every such curve was filed as active); inconclusive = small, poorly fitted or top-dose-only effect, or another doubt; inactive = no such curve, though single readings can be large or run the other way. Unless noted, % is scaled to controls: 0 for no effect and ±100 for the full control effect.

SMILES	HPGD block	PNC inhibitor	Lamin A splicing	ALDH1A1 inh	12-hLO inh
CC(C)[C@H](NC(N)=O)C(=O)Nc1cccc([N+](=O)[O-])c1	·	·	-2%[46 µM]	2%	·
COC(=O)c1ccc(CNC(=O)c2ccc(COc3ccccc3)cc2)cc1	-28%	-100*	4%	-1%	-3%
CCN(CC)C(=O)CSc1nc2c(sc(=S)n2Cc2ccco2)c(=O)n1-c1ccccc1	-9%	18	16%	6.3µM*	-11%
CC/C(=N/Nc1cccc(C)c1)c1cnnc(SC)n1	-6%	19	0%	9.5µM*	2%
COC(=O)c1ccccc1NC(=O)CSc1n[nH]c(C)n1	-12%	-100*	-7%	8%	15%
Cc1ccc(C(=O)c2coc3c2C(=O)C(=O)c2ccccc2-3)cc1	?	21	?	20µM*	-26%
CCOc1ccc(C(=O)Nc2cc(-c3cn4cccnc4n3)ccc2C)cc1OCC	·	·	-13%[46 µM]	·	·
CCC1=C2CC[C@H]3C(=O)N(CC(=O)OC)C(=O)[C@H]3[C@H]2[C@@]2(C)C(=NCCc3c[nH]c4ccccc34)OC(=O)N2C1=O	-2%	·	·	-4%	-2%
O=C(CC1Sc2ncnn2C1=O)Nc1ccc(Cl)cc1 (stereo not drawn)	·	·	·	7.9µM*	·
CCOc1ccccc1-n1c(SCC(=O)N2CCCc3ccccc32)nnc1-c1cccnc1	-1%	21	-7%	13µM*	-1%
COc1cc(O)c(C(=O)/C=C/c2ccc(OC)c(O)c2)c(OC)c1	7.9µM*	·	·	14µM*	-28%
Cn1c(C(=O)N2CCCCCC2)cc2c(=O)n(C)c3ccccc3c21	2.8µM*	?	0%	?	2%
COc1ccc(NCc2nnc(SCC(=O)N3CCCc4ccccc43)o2)cc1	-1%	37	-3%	?	-9%
COc1cccc(CNC(=O)CN2C(=O)N(c3c(C)cccc3C)S(=O)(=O)c3ccccc32)c1OC	·	·	-8%[46 µM]	·	·
CN[C@@H]1NC(=O)c2ccccc2N1Cc1ccc(F)cc1	-4%	·	·	16%[13.5 µM]	1%[11.4 µM]
O=C1OC2(CCCCC2)OC(=O)C1=CNc1ccc2c(c1)OCO2	-14%	17	-13%	0.89µM*	-4%
COc1ccc(-c2nnc(SCC(=O)c3ccc(NC(C)=O)cc3)o2)cc1OC	·	·	-1%[46 µM]	·	·
COC(=O)CCCC(=O)Nc1ccc(Cl)c(Cl)c1	-13%	-100*	-2%	1%	4%
COC(=O)c1cc(OC)c(OC)cc1NC(=O)CSc1nnnn1Cc1ccccc1	?	21	-16%	13µM*	-5%
CSC1CCCCC1(O)CSc1nc2c(cc1C#N)CCCC2 (stereo not drawn)	7.9µM*	?	14%	7.9µM*	-14%
CCOC(=O)c1cnn2c(C(F)(F)F)cc(-c3ccccc3)nc12	?	15	2%	-10%	-5%
CC(=O)Nc1ccccc1C=C1c2ccccc2-c2ccccc21	-8%	·	·	9%[13.5 µM]	-1%[11.4 µM]
C=CCNC(=S)Nc1cc(S(=O)(=O)N2CCOCC2)ccc1-n1cncn1	-11%	35	-14%	4.5µM*	3%
CCOCCOC(=O)c1[nH]c2c(c1C)C(=O)CC(c1ccc(N(C)C)cc1)C2 (stereo not drawn)	-12%	-25	-10%	13µM*	-4%
CCCCCCCCCc1nc2sc3c(c2c(=O)n1NC(=O)c1ccc([N+](=O)[O-])cc1)CC(C)(C)OC3	-7%	?	?	7.1µM*	-3%
SMILES	HPGD block	PNC inhibitor	Lamin A splicing	ALDH1A1 inh	12-hLO inh
C=CCn1c(SCn2nnc3ccccc3c2=O)nnc1-c1ccc(Br)cc1	-2%	-84*	-12%	1%	-8%
CO[C@@H]1COC(=O)[C@@H](CCSC)NC(=O)C/C=C\[C@@H](C)COC(=O)CCC[C@H]1C	·	·	·	4%[13.5 µM]	·
O=[N+]([O-])/C(C(Cl)=C(Cl)Cl)=C(/NC1CC1)Sc1ccccc1	·	·	·	18µM*	·
NC1=N[C@H](c2ccc(Cl)cc2)N(c2ccc(S(N)(=O)=O)cc2)C(N)=N1	0%	·	·	6%[13.5 µM]	3%[11.4 µM]
O=C(c1cc2cc(Br)ccc2o1)N1CCCCC1	·	·	?	22µM*	·
CCn1ncc([C@@H]2C[C@H]3CN(Cc4cccc(Cl)c4)C(=O)[C@]34CCCN24)c1C	·	·	-8%[46 µM]	-2%	·
O=C(/C=C/c1ccccc1)NCCSCc1ccc(Cl)cc1	-11%	-5	-13%	0%	-2%
COC(=O)C1=C(O)/C(=C\c2ccc(CNS(=O)(=O)c3ccccc3)o2)N=C1C	-23%	28	?	32µM*	-13%
CCn1c(=O)c(C(=O)NCCc2ccccc2)c(O)c2ccccc21	-9%	?	?	0%	-5%
CCCCn1c(SCC(=O)c2ccc(OC)c(OC)c2)nc2cc(S(N)(=O)=O)ccc21	-12%	?	13%	?	1%
COc1ccc(CNc2ccc(-c3ccc(OC)cc3)nn2)cc1	-11%	-88*	11%	2%	-3%
Cc1nnc2sc(SCc3ccc(Br)cc3)nn2c1=O	·	·	·	1%	·
O=C(CN(C(=O)CNC(=O)c1ccco1)c1ccc2c(c1)OCCO2)NC1CCCC1	·	·	·	-4%	·
Nc1ccc(Cl)cc1Cl	-3%	·	·	-6%	-9%
O=C(Cn1nc2ccccc2n1)N/N=C/c1cc(Cl)cc([N+](=O)[O-])c1O	·	·	?	14µM*	·
O=[N+]([O-])c1ccc(-c2c[nH]c(=S)[nH]2)cc1	·	·	·	0.5µM*	·
Cc1sc2nc3n(c(=O)c2c1C)NC(=O)CC3	-13%	-100*	-17%	6%	-4%
COc1cc(/C=C(\C#N)C(=O)N2CCOCC2)cc(Br)c1O	25µM*	?	-6%	?	-3%
O=C(O)c1ccccc1C(=O)NCC(O)c1ccccc1 (stereo not drawn)	·	·	?	-5%	·
O=C(O)CSc1cc(C(=O)c2cc(F)ccc2O)cn2c(=O)c3c(-c4ccccc4)csc3nc12	·	·	16%[46 µM]	7.9µM*	·
CCOC(=O)c1c(NC(=O)CSc2nnc(C)s2)sc2c1CCCCC2	-23%	114	6%	?	-4%
O=C(CN1CCN(S(=O)(=O)c2ccc(Br)cc2)CC1)Nc1ccccc1F	-16%	18	0%	28µM*	-10%
O=C1/C(=C/c2ccc(N3CCCC3)cc2)NC(=S)N1C1CC1	-7%	45	?	16µM*	-29%
CN1CCN(CCCNC(=O)c2cn(C3CCCCC3)c(=O)c3c2c2ccccc2n3C)CC1	?	27	1%	?	5%
CCCCOc1ccc(C(=O)NC)cc1	-3%	2	10%	0%	-3%
O=C(Nc1ccc(N2CCOCC2)c(Cl)c1)c1ccc(Br)o1	25µM*	-6	?	25µM*	0%
Cc1cc(C=C2C(=O)c3ccccc3C2=O)c(C)n1-c1ccccc1	-17%	50	?	16µM*	-15%
CC(=O)c1cc(CN2CCN(C(C)C)C(CCO)C2)cs1 (stereo not drawn)	·	·	·	-2%	·
